Values joined by “and” are separate entries in the source; they are usually repeats but may differ in a detail not shown here. Identical values can stand only once. Inconclusive results are not listed. Where a structure was tested more than once in an assay, its records may differ in their call. Active and inactive are the calls of the source. Unless noted, calls follow the shape of the full dose curve.

Experiment [1] in a line: Nuclear factor erythroid 2-related factor 2/antioxidant responsive element (Nrf2/ARE) small molecule agonists: qHTS cell viability counter screen in human keratinocytes (AID 1919968; active = well fitted curve in the direction sought with a large enough effect in the repeat runs; an effect the other way counts as inactive or inconclusive; also: nearly all actives have a fitted effect of over 55% in size; also: potency is read from the fitted curve at half-maximal effect). In a few lines: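 HaCaT ARE reporter line, 1,500 cells/well; 5 h settle, 37 C/5% CO2; cpd in DMSO pinned; 23 h exposure; CellTiter-Fluor, 1 h; fluorescence.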
(qHTS replaces the single test concentration by a dilution series.)

Experiment [2] can be described thus: Nuclear factor erythroid 2-related factor 2/antioxidant responsive element (Nrf2/ARE) small molecule agonists: luciferase reporter gene qHTS assay in human keratinocytes (AID 1919969). Also: nearly all actives have a fitted effect of over 35% in size. Also: potency is read from the fitted curve at half-maximal effect. On the technique in general: A reporter such as luciferase makes a cellular process visible.
Experiment [3] concerns the target Gonadotropin-releasing hormone receptor (Homo sapiens) (UniProt P30968). The experiment is described as follows: Human gonadotropin-releasing hormone receptor (GnRHR) small molecule agonists, calcium flux assay in GnRHR-HEK293 cells (AID 1920063). Also: nearly all actives have a fitted effect of over 35% in size. In a few lines: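 GnRHR-HEK293, 1500 cells/well, 18 h 37 C/5% CO2; Ca dye 1 h 37 C; cpd pinned (DMSO), agonist mode; kinetic FL 480/540, 3 min, 1 s reads; 15 conc, n=3.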
(Calcium assays in cells follow changes in intracellular calcium, usually with a dye or a luminescent sensor.)

Experiment [4] deals with KiSS-1 receptor (Homo sapiens) (UniProt Q969F8). Description: Human kisspeptin (KISS1R) small molecule agonists, calcium flux assay in KISS1R-HEK293 cells (AID 1920064; active = well fitted curve in the direction sought with a large enough effect in the repeat runs; an effect the other way counts as inactive or inconclusive). In a few lines:
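Stable human KISS1R HEK293 line; 18 h plating, 37 C/5% CO2; calcium dye 1 h 37 C; compound pin transfer; kinetic fluorescence Ex/Em 480/540, 3 min.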

A short description of experiment [5]: G protein-coupled receptor (GPCR) small molecule agonists, calcium flux assay: HEK293 wild type cell line counter screen (AID 1920065). In a few lines: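 Kinetic fluorescence at Ex/Em 480/540, recorded every second over 3 min, served as the read-out after compound addition. Each compound was tested at 15 concentrations in triplicate on cells pre-loaded with calcium dye for 1 h.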

The nature of experiment [6]: p53 small molecule agonists, cell-based qHTS assay with human liver microsomes (AID 1963577). The gist of the method: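 p53RE-bla cells, 4,000/well, compound added after 5 h, with human liver microsomes 0.5 mg/mL and NADPH 0.5 mg/mL final; 16 h at 37 C, then LiveBLAzer 2 h RT, fluorescence.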
A short description of experiment [7]: p53 small molecule agonists, cell-based qHTS assay with rat liver microsomes (AID 1963578). The gist of the method: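 p53RE-bla cells, 4,000/well, pre-incubated 5 h, then given compounds plus rat liver microsomes (0.5 mg/mL final) and NADPH (0.5 mg/mL final). Incubation 16 h at 37 C; beta-lactamase reporter read by LiveBLAzer fluorescence after 2 h at room temperature.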

A short description of experiment [8]: p53 small molecule agonists, cell-based qHTS assay with human liver microsomes: qHTS cell viability counter screen (AID 1963579). Also: nearly all actives have a fitted effect of over 45% in size. Also: potency is read from the fitted curve at half-maximal effect. The gist of the method: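 p53RE-bla cells, 4,000/well, dosed 5 hours after plating, with human liver microsomes (0.5 mg/mL final) plus NADPH (0.5 mg/mL final), 16 hours at 37 C. Viability read as CellTiter-Glo luminescence after 30 min at room temperature.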

A short description of experiment [9]: p53 small molecule agonists, cell-based qHTS assay with rat liver microsomes: qHTS cell viability counter screen (AID 1963580). Also: nearly all actives have a fitted effect of over 45% in size. Also: potency is read from the fitted curve at half-maximal effect. The gist of the method: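 Intracellular ATP, by CellTiter-Glo luminescence, defines viability. HCT-116 p53RE-bla cells, 4,000 per well, were compound-treated in the presence of rat liver microsomes and NADPH for 16 h at 37 C.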
The nature of experiment [10]: p53 small molecule agonists, cell-based qHTS assay (AID 1963582; active = well fitted activation curve with a large enough effect in the signal ratio in the repeat runs, not every such curve was filed as active; the % refers to the signal ratio). The gist of the method: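 Reporter line: p53RE-bla. Pre-incubation 5 h, 37 C, 5% CO2; compound (DMSO, pin tool) 16 h, 37 C; B/G FRET substrate 2 h RT; fluorescence intensity read.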
The target in experiment [11] is 5-hydroxytryptamine receptor 2A (Homo sapiens) (UniProt P28223). The experiment is described as follows: 5-hydroxytryptamine receptor 2A (HTR2A) small molecule agonists, cell-based qHTS assay (AID 1963587). Also: nearly all actives have a fitted effect of over 30% in size. Also: potency is read from the fitted curve at half-maximal effect. The gist of the method:
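Kinetic calcium-flux fluorescence (2 min, 1 sec intervals) after compound addition in agonist mode. HTR2A-CHO cells were cultured 18 h, then dye-loaded 1 h at 37 C.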

For experiment [12], the target named is Muscarinic acetylcholine receptor M1 (Homo sapiens) (UniProt P11229). The experiment is described as follows: Cholinergic receptor muscarinic 1 (CHRM1) small molecule antagonists, cell-based qHTS assay (AID 1963588). Also: nearly all actives have a fitted effect of over 40% in size. In a few lines:
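CHRM1-CHO calcium-flux assay, antagonist mode. Cells were seeded 18 h, dye-loaded 1 h at 37 C and given compound for 5 min at RT, then acetylcholine was added at 50nM. FDSS fluorescence was read 3 min; 15 concentrations, three runs.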

The target is the same in experiment [13]. Description: Cholinergic receptor muscarinic 1 (CHRM1) small molecule agonists, cell-based qHTS assay (AID 1963589). Also: nearly all actives have a fitted effect of over 35% in size. In a few lines: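 Human M1 in stable CHO line; 18 h plating, 1 h dye load 37 C; cpd added (agonist mode); Ca2+ fluorescence kinetic read, 1 s intervals; 15 conc, 3 runs.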
Experiment [14] is described as follows: cAMP Responsive Elements (CRE) small molecule agonists, cell-based qHTS assay (AID 1963590). The gist of the method: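 HEK 293T CRE-bla, 2,000 cells/well, 18 h preincubation 37 C/5% CO2; cpds (DMSO) pinned, 3 h; LiveBLAzer B/G FRET substrate, 2 h RT.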
Experiment [15] can be described thus: cAMP Responsive Elements (CRE) small molecule antagonists, cell-based qHTS assay (AID 1963591; active = well fitted inhibition curve with a large enough effect in the signal ratio in the repeat runs, not every such curve was filed as active; the % refers to the signal ratio). The gist of the method: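 Beta-lactamase reporter read by FRET substrate (LiveBLAzer B/G) after 2 h at room temperature. CRE-bla HEK293T cells had received compound plus 0.25 uM (final) NKH477 for 3 h at 37 °C.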
For experiment [16], the target named is Beta-2 adrenergic receptor (Homo sapiens) (UniProt P07550). The experiment is described as follows: Adrenergic beta2 receptor (ADRB2) small molecule antagonists, cell-based qHTS assay (AID 1963592). Also: series mostly up to about 92 µM; nearly all actives have a fitted effect of over 50% in size. The gist of the method: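 Cells (CHO, stable ADRB2 overexpression) incubated 18-20hr at 37C; compounds added from DMSO; agonist mix (1nM isoproterenol, 100uM IBMX, 25uM Ro-20-1724) added; 0.5hr RT; d2-cAMP and anti-cAMP-cryptate added; 1hr RT; 665/615 nm read.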

The target is the same in experiment [17]. The experiment is described as follows: Adrenergic beta2 receptor (ADRB2) small molecule agonists, cell-based qHTS assay (AID 1963593).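 Also: CHO cells stably overexpressing human ADRB2.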 In a few lines:
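CHO cells stably over-expressing ADRB2 were plated overnight at 37C, then dosed with compounds plus a stimulation mix containing 100uM IBMX and 25uM Ro-20-1724 for 0.5hr at room temperature. cAMP was measured by HTRF competition, 1hr.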

In experiment [18] the target is D(2) dopamine receptor (Homo sapiens) (UniProt P14416). The experiment is described as follows: Dopamine D2 receptor (DRD2) small molecule agonists, cell-based qHTS assay (AID 1963594). Also: nearly all actives have a fitted effect of over 35% in size. The gist of the method:
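cAMP accumulation in DRD2-HEK293 cells measured by HTRF after 1 h detection; compounds added 10 min before NKH477 (200nM […]) forskolin-analogue stimulation, 30 min at room temperature, with Ro20-1724 present at 0.1 mM final.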

Experiment [19] has the same target. Description: Dopamine D2 receptor (DRD2) small molecule antagonists, cell-based qHTS assay (AID 1963595; active = well fitted inhibition curve with a large enough effect in the signal ratio in the repeat runs, with a control signal flat; the % refers to the signal ratio). The gist of the method: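 Cells were plated and grown for 24 h at 37 °C. Ro20-1724 (0.1 mM final) went in first, then compound for 10 min. NKH477 (200 nM) with quinpirole (12 nM) followed for 30 min at RT, then HTRF detection reagents for 1 h.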
The nature of experiment [20]: p53 small molecule agonists, cell-based qHTS assay: qHTS cell viability counter screen (AID 1963581). Also: nearly all actives have a fitted effect of over 45% in size. Also: potency is read from the fitted curve at half-maximal effect. The gist of the method: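 HCT-116 p53RE-bla cells, 4,000/well, plated 5 h before compound pin transfer; 16 h at 37 C; bla substrate 2 h RT; then CellTiter-Glo, 30 min RT, luminescence.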

Sequence of KiSS-1 receptor (Homo sapiens) (Q969F8 whole entry, looked up): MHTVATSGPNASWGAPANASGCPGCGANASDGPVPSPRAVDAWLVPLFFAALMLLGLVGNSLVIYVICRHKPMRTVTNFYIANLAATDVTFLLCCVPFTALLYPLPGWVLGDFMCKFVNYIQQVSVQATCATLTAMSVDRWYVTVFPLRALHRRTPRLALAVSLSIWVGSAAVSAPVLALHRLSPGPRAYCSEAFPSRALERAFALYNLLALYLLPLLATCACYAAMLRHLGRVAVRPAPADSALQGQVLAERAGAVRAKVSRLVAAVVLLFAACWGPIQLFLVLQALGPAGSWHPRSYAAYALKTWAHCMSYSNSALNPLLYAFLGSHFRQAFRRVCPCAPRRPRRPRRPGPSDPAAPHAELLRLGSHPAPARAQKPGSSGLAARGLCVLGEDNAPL
Sequence of D(2) dopamine receptor (Homo sapiens) (P14416 whole entry, looked up): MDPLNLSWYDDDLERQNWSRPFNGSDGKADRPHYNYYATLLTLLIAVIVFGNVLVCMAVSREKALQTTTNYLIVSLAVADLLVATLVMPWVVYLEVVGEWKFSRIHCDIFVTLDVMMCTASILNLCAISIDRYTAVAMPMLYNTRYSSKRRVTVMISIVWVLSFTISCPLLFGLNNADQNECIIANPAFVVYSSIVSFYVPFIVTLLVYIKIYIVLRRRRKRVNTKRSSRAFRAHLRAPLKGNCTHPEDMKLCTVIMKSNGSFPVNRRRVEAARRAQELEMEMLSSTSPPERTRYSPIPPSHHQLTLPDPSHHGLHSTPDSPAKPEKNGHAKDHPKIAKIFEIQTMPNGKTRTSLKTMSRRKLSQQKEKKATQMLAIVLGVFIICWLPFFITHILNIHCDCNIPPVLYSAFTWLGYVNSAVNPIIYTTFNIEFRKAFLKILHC
Sequence of Muscarinic acetylcholine receptor M1 (Homo sapiens) (P11229 whole entry, looked up): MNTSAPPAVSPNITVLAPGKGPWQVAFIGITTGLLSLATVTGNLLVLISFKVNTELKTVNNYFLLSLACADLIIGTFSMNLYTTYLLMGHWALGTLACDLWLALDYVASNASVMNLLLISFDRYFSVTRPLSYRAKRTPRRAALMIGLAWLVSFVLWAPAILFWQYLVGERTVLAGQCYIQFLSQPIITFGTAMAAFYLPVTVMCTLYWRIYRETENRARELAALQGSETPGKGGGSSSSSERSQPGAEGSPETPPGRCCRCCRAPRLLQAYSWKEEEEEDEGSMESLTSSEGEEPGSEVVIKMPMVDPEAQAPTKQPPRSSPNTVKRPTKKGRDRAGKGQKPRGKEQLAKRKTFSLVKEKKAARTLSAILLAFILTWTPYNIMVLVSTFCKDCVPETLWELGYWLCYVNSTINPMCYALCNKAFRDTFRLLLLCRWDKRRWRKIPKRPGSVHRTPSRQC
Sequence of 5-hydroxytryptamine receptor 2A (Homo sapiens) (P28223 whole entry, looked up): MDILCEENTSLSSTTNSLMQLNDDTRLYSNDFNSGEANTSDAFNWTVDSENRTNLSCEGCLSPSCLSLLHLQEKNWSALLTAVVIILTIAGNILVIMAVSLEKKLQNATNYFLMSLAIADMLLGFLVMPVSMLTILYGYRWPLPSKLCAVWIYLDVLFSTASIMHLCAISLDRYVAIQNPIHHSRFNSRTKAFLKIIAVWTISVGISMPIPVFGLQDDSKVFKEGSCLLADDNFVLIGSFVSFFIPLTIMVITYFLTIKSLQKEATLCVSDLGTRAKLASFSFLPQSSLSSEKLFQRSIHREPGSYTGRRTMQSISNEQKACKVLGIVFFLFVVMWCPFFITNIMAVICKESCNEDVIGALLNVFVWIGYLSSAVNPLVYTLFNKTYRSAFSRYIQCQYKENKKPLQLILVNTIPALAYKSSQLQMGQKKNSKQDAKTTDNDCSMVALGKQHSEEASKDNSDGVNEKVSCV
Sequence of Gonadotropin-releasing hormone receptor (Homo sapiens) (P30968 whole entry, looked up): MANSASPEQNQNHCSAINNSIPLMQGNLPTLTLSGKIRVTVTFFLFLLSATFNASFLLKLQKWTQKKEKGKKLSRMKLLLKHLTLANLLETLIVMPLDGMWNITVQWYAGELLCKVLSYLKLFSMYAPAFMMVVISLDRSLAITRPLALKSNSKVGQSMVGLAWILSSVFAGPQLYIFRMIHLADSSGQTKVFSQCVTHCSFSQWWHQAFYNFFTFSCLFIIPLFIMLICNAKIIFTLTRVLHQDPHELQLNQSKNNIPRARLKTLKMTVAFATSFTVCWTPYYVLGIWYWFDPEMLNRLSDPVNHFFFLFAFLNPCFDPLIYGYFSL
Sequence of Beta-2 adrenergic receptor (Homo sapiens) (P07550 whole entry, looked up): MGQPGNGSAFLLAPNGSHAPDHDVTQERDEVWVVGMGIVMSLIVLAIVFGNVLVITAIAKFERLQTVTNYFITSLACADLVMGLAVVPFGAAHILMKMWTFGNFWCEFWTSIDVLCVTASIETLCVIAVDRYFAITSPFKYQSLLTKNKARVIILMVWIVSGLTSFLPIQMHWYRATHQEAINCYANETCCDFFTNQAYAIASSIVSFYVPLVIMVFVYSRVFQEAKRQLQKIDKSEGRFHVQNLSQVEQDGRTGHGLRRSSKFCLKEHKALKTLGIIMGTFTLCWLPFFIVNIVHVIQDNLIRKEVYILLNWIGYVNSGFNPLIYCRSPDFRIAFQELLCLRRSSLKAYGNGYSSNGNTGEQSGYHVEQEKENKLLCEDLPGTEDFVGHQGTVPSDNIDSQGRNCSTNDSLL

As for `CC(C)CCO`, the Potency result in experiment [1], in experiment [2], in experiment [3], in experiment [4], in experiment [5] and in experiment [6] was “inactive” each time. In addition, the Potency result in experiment [7], in [8], in experiment [9], in experiment [10], in experiment [11] and in experiment [12] was “inactive” in each case. Further, the Potency result in experiment [13], in experiment [14], in experiment [15], in experiment [16], in [17] and in experiment [18] was “inactive” in each case. In addition, the Potency result in experiment [19] was “inactive”.
Take `CCO/C([O-])=N/c1c[n+](N2CCOCC2)no1`: the Potency result in [1], in experiment [2], in [3], in [4], in experiment [5] and in [6] was “inactive” throughout. The Potency result in experiment [7], in experiment [8], in experiment [9], in experiment [20], in experiment [11] and in [12] was “inactive” in each case. In addition, the Potency entry in [13], in experiment [14], in [15], in experiment [17], in experiment [18] and in experiment [19] was “inactive” throughout.
With `c1cnccn1`, the Potency entry in experiment [1], in experiment [2], in experiment [3], in [4], in experiment [5] and in experiment [6] was “inactive” in each case. The Potency entry in [7], in experiment [8], in [9], in experiment [20], in [11] and in [12] was “inactive” throughout. Also, the Potency result in experiment [13], in [14], in experiment [15], in [16] and in experiment [19] was “inactive” each time.
With `CC(=O)N1CCN(c2ccc(O)cc2)CC1`, the Potency result in experiment [1], in experiment [2], in [3], in [4], in [5] and in [6] was “inactive” in each case. For the same compound, the Potency result in experiment [7], in experiment [8], in experiment [9], in experiment [20], in experiment [12] and in experiment [13] was “inactive” throughout. The Potency entry in [14], in experiment [15], in experiment [16], in [18] and in experiment [19] was “inactive” throughout.
In the case of `CN(C)CCCNCCCN(C)C`, the Potency result in experiment [1], in experiment [2], in experiment [3], in experiment [4], in [5] and in experiment [6] was “inactive” in each case. The Potency result in [7], in experiment [8], in [9], in experiment [20], in experiment [11] and in experiment [12] was “inactive” each time. Also, the Potency result in [13], in experiment [14], in experiment [15], in experiment [17], in experiment [18] and in experiment [19] was “inactive” throughout.
For `CC(C)CCCCCCc1ccc(O)cc1`, the Potency in experiment [1] was 6.22 µM (active); in experiment [2], 2.48 µM (active) and inactive; in [8], 41.5 µM (active); in experiment [9], 18.5 µM (active); in experiment [20] it was 45.8 µM (active); in experiment [11] it was 44.4 µM (active) and 49 µM (active). Further, the Potency entry in [3], in [4], in experiment [5], in experiment [6], in experiment [7] and in experiment [12] was “inactive” in each case. Also, the Potency entry in [13], in [16] and in experiment [18] was “inactive” in each case.
For the compound `Cc1cn([C@H]2C[C@H](F)[C@@H](CO)O2)c(=O)[nH]c1=O`, the Potency entry in experiment [1], in [2], in [3], in experiment [4], in [5] and in [6] was “inactive” each time. For the same compound, the Potency result in experiment [7], in [8], in experiment [9], in [10], in experiment [11] and in [12] was “inactive” each time. Also, the Potency entry in [13], in experiment [14], in [15], in experiment [16], in experiment [17] and in [18] was “inactive” throughout.
For the compound `O=C(CCN1CCN(CCO)CC1)N1c2ccccc2Sc2ccc(C(F)(F)F)cc21`, the Potency entry in [1], in [2], in [3], in [4], in experiment [5] and in experiment [6] was “inactive” throughout. Besides, the Potency result in [7], in experiment [8], in experiment [9], in [10], in experiment [11] and in experiment [12] was “inactive” throughout. Besides, the Potency result in experiment [13], in experiment [14], in [15], in [16], in experiment [17] and in experiment [18] was “inactive” throughout. Besides, in [19], the Potency entry was “inactive”.

These data come from PubChem BioAssay (Tox21).
